Activity calls are given as the source filed them. How the source made its calls: active means hit-call score of the fitted dose curve at least 0.9, where 1 is the maximum; inactive means score below 0.9.
These compounds were tested against Transcriptional activator Myb (Homo sapiens) (UniProt P10242) (assay: ATG_Myb_CIS: Attagene CIS-FACTORIAL HepG2 Assay for human Myeloblastosis (Myb) Proto-Oncogene Transcription Factor (AID 2282986)). Conditions: HepG2 Attagene CIS-FACTORIAL Myb reporter transcription; actives raise or lower the signal.
Chain of Transcriptional activator Myb (Homo sapiens) (P10242 whole entry, looked up): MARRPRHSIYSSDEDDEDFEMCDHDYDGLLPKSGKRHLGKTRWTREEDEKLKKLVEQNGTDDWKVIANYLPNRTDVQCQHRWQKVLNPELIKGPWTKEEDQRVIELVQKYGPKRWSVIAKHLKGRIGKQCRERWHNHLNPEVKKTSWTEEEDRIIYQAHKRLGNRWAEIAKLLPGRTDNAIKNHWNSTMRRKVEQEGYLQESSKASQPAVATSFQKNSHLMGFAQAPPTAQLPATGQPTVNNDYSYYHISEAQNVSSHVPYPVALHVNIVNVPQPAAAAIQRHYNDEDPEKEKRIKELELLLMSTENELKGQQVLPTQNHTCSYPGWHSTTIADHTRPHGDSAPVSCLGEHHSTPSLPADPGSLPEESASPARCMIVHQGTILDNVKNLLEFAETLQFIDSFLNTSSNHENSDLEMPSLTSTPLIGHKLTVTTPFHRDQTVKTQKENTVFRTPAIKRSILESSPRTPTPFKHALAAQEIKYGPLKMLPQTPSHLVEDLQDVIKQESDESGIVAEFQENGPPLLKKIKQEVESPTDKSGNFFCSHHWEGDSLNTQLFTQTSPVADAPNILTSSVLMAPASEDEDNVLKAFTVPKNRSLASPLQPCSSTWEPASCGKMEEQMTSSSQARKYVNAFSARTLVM
Description: ATG_CIS is a cell-based, multiplexed-readout assay that uses HepG2, a human liver cell line, with measurements taken at 24 hours after chemical dosing in a 24-well plate.ATG_Myb_CIS is one of 52 assay component(s) measured or calculated from the ATG_CIS assay. It is designed to make measurements of mRNA induction, a form of inducible reporter, as detected with fluorescence intensity signals by Reverse transcription polymerase chain reaction (RT-PCR) and Capillary electrophoresis technology.Data from the assay component ATG_Myb_CIS was analyzed into 1 assay endpoint. This assay endpoint, ATG_Myb_CIS, was analyzed with bidirectional fitting relative to DMSO as the negative control and baseline of activity. Using a type of inducible reporter, measures of mRNA for gain or loss-of-signal activity can be used to understand the reporter gene at the transcription factor-level as they relate to the gene MYB. Furthermore, this assay endpoint can be referred to as a primary readout, because this assay has produced multiple assay endpoints where this one serves a reporter gene function. To generalize the intended target to other relatable targets, this assay endpoint is annotated to the dna binding intended target family, where the subfamily is MYB proteins.
Human liver HepG2 cells are transiently transfected with multiple reporter transcription units (MRTUs) in 6-well plates using FuGene 6 reagent (Roche; 3 ml FuGene/1 mg DNA). The MRTU constructs are regulated by a cis-regulating element (promoter). […] A major difference between the CIS and TRANS system is that in CIS activities of endogenous TFs are measured, whereas the TRANS assay evaluates changes in activities of exogenous, chimeric NR-Gal4 proteins. […] At the end of 24 hour incubation, total RNA was isolated using TriZol reagent (Invitrogen). The isolated RNA is then reverse-transcribed using oligo(dT) primer and Mo-MLV reverse transcriptase (Invitrogen) with DNAse I (Ambion) treatment for 30 min. The one-tenth of the produced cDNA was amplified by PCR using Taq DNA polymerase (Invitrogen) and two reporter sequence-specific primers. The PCR products were fluorescently labeled by primer extension with 6-arboxyfluorescein (6-FAM) 5'-labeled reporter sequence-specific primer (2 min at 95 C, 20 s at 68 C and 10 min at 72 C) and these products were digested with 5U of HpaI (New England Biolabs) for 2h at 37 C. The fragments were purified using Qiaquick PCR columns (Qiagen), analyzed on an ABI 3130xL genetic analyzer (Applied Biosystems) with peak positions identified by using a set of X-rhodamine (ROX)-labeled MapMarker1000 molecular weight standards (BioVentures). The raw capillary electrophoresis data was processed using Attagraph software (Attagene).
`O=C(Nc1ccc([N+](=O)[O-])cc1Cl)c1cc(Cl)ccc1O` was tested, and the outcome was “inactive”. With `COC(=O)c1ccccc1C(=O)O` the outcome was “inactive”. In the case of `OB(O)O`, the outcome is reported as “inactive”. In the case of `CC(=O)[C@H]1CC[C@H]2[C@@H]3CCC4=CC(=O)CC[C@]4(C)[C@H]3CC[C@]12C`, the outcome is reported as “inactive”. `C[C@]12C[C@H](O)[C@H]3[C@@H](CCC4=CC(=O)CC[C@@]43C)[C@@H]1CC[C@@H]2C(=O)CO` was tested, and the outcome was “inactive”. `COC(=O)c1ccccc1S(=O)(=O)NC(=O)Nc1nc(OC(F)F)cc(OC(F)F)n1` was tested, and the outcome was “inactive”. With `COCCO` the outcome was “inactive”. In the case of `O=C(O)c1ccccc1`, the outcome is reported as “inactive”. `CCCCOCCOCCOCc1cc2c(cc1CCC)OCO2` was tested, and the outcome was “inactive”. With `CC(C)CCCCCCc1ccc(O)cc1` the outcome was “inactive”. In the case of `C=CCOC(Cn1ccnc1)c1ccc(Cl)cc1Cl` (stereo not given), the outcome is reported as “inactive”. For `CC(=O)S[C@@H]1CC2=CC(=O)CC[C@]2(C)[C@H]2CC[C@@]3(C)[C@@H](CC[C@@]34CCC(=O)O4)[C@H]12`, the outcome was “inactive”. For `C#C[C@]1(O)CC[C@H]2[C@@H]3CCC4=CC(=O)CC[C@@H]4[C@H]3CC[C@@]21CC`, the outcome was “inactive”. In the case of `COC(=O)c1ccc(I)cc1S(=O)(=O)NC(=O)Nc1nc(C)nc(OC)n1`, the outcome is reported as “inactive”. `C[C@]12CC[C@@H]3c4ccc(O)cc4C[C@@H](CCCCCCCCCS(=O)CCCC(F)(F)C(F)(F)F)[C@H]3[C@@H]1CC[C@@H]2O` (stereo not given in full) was tested, and the outcome was “inactive”. In the case of `CSC(=O)c1cccc2nnsc12`, the outcome is reported as “inactive”. For `CC(C)(C)[C@@H](O)[C@@H](Cc1ccc(Cl)cc1)n1cncn1`, the outcome was “inactive”. For `CCOC(=O)[C@H](C)Oc1ccc(Oc2nc3ccc(Cl)cc3o2)cc1`, the outcome was “inactive”. For `COc1nc(C)nc(NC(=O)NS(=O)(=O)c2ccccc2OCCCl)n1`, the outcome was “inactive”. `S=C(S)NCCNC(=S)S.[Mn+2].[S-]C([S-])=NCCN=C([S-])[S-].[Zn+2]` was tested, and the outcome was “inactive”. For `CCN(Cc1c(F)cccc1Cl)c1c([N+](=O)[O-])cc(C(F)(F)F)cc1[N+](=O)[O-]`, the outcome was “inactive”. `CCNc1nc(N)nc(Cl)n1` was tested, and the outcome was “inactive”. `CCOC(=O)NCCOc1ccc(Oc2ccccc2)cc1` was tested, and the outcome was “inactive”. In the case of `COC(=O)c1c(Cl)nn(C)c1S(=O)(=O)NC(=O)Nc1nc(OC)cc(OC)n1`, the outcome is reported as “inactive”. In the case of `COC(=O)CSc1cc(N=c2sc(=O)n3n2CCCC3)c(F)cc1Cl`, the outcome is reported as “inactive”. `CCCOC(=O)NCCCN(C)C` was tested, and the outcome was “inactive”. In the case of `CCC(O)=C1C(=O)CC(C(=O)O)CC1=O` (stereo not given), the outcome is reported as “inactive”. With `CCC(C)OC(=O)N1CCCCC1CCO` (stereo not given) the outcome was “inactive”. For `Cc1nn(C)c(Oc2ccccc2)c1C=NOCc1ccc(C(=O)OC(C)(C)C)cc1`, the outcome was “inactive”. In the case of `CC(C)(c1ccc(O)cc1)c1ccc(O)cc1`, the outcome is reported as “inactive”. For `Oc1ccc(C(c2ccc(O)cc2)C(Cl)(Cl)Cl)cc1`, the outcome was “inactive”. With `CCOC(=O)C(C)Oc1ccc(Oc2nc3ccc(Cl)cc3o2)cc1` (stereo not given) the outcome was “inactive”. For `CN(C)C(=O)Nc1ccc(Cl)c(Cl)c1`, the outcome was “inactive”. With `c1ccc(Nc2ccccc2)cc1` the outcome was “inactive”. For `CCCN(CCC)C(=O)SCC`, the outcome was “inactive”. With `C#CCOC(=O)[C@@H](C)Oc1ccc(Oc2ncc(Cl)cc2F)cc1` the outcome was “inactive”. With `CCOC(=O)COc1cc(-n2ncc(C(F)(F)F)c(C)c2=O)c(F)cc1Cl` the outcome was “inactive”. `N[C@@H](Cc1cc(I)c(Oc2ccc(O)c(I)c2)c(I)c1)C(=O)O` was tested, and the outcome was “inactive”. `COC(=O)c1ccc(CNS(C)(=O)=O)cc1S(=O)(=O)NC(=O)Nc1nc(OC)cc(OC)n1` was tested, and the outcome was “inactive”. `CCCCC(CC)COC(=O)c1ccccc1C(=O)O` (stereo not given) was tested, and the outcome was “inactive”.

Source: PubChem BioAssay (EPA / NIEHS)
